# Measurements as given in PubChem BioAssay.
# Activity calls are given as the source filed them.
# Experiments:
# [1] = tested on: PRMT1 (protein arginine N-methyltransferase 1); assay: PRMT1 binders on small-molecule microarrays, primary screen, biochemical, small-molecule microarray, 635 nm fluorescence (AID 1088); details: small-molecule microarray binding, higher = more signal;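 also: binding of Prmt1 protein to compounds spotted on small-molecule microarray slides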
# [2] = yeast growth modulation, basal conditions, primary screen, YJM789 clinical isolate, OD600, 24 h (AID 1089);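 also: growth of clinical yeast isolate S. cerevisiae YJM 789 seeded 1000 cells per well; test concentration not given here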; details: S. cerevisiae YJM789 growth, higher = more signal, called active from +8 up or from −8 down
# [3] = fission yeast growth modulation, primary screen, strain 972, OD600, 24 h, no modulator (AID 1090);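 also: basal condition with compound alone and no growth modifier present; test concentration not given here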; details: S. pombe 972 growth, higher = more signal, called active from +8 up or from −8 down
# [4] = S. cerevisiae growth modulation with rapamycin, primary screen, strain BY4716, OD600, 96 h (AID 1091); details: higher = more signal, called active from +8 up or from −8 down; also: test concentration not given here
# [5] = biological target: Torsin-1A-interacting protein 2 (Homo sapiens) (UniProt Q8NFQ8); assay: LULL1 binders on small-molecule microarray, primary screen, cell lysate, human LULL1 lysate, 635/667 nm fluorescence (AID 1092); details: hLULL1 lysate binding, 635 nm fluorescence, higher = more signal;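 also: probe is lysate of COS7 cells overexpressing human LULL1; score merges per-feature 667 nm fluorescence with signal-to-noise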
# Chain of Torsin-1A-interacting protein 2 (Homo sapiens) (Q8NFQ8 whole entry, looked up): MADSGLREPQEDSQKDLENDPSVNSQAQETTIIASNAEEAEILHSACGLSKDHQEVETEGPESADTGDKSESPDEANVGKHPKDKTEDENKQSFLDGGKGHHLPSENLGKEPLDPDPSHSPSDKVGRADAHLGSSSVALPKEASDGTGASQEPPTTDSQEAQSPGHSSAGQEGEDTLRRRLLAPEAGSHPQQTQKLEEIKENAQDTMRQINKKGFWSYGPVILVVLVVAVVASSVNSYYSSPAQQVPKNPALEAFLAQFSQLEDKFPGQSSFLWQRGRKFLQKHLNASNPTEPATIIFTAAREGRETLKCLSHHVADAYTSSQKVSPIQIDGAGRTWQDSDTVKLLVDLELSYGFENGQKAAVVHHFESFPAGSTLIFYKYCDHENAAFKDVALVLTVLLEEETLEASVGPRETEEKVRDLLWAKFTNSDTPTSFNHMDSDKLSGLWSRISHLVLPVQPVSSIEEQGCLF
# [6] = E. coli growth modulation, two-sided OD650, primary screen, E. coli filamentation project, strain DRC41, 24 h (AID 1093); details: OD650, 24 h, higher = more signal, called active from +8 up or from −8 down;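 also: MC1000 strain lacking acrAB efflux and sulA so SOS filamentation is blocked; test concentration not given here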
# [7] = small-molecule microarray binders of probe aLefty2, primary screen, biochemical, biotinylated probe, 635/667 nm fluorescence (AID 1094); details: higher = more signal;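 also: score merges spot fluorescence near 667 nm with spot signal-to-noise ratio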
# [8] = tested on: Noggin (protein binding on small-molecule microarray); assay: Noggin binders on small-molecule microarray, primary screen, biochemical, 635/667 nm fluorescence (AID 1095); details: 635 nm fluorescence, higher = more signal;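 also: score merges 667 nm feature fluorescence with signal to noise over triplicate slides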
# [9] = biological target: Neurogenic locus notch homolog protein 3 (Homo sapiens) (UniProt Q9UM47); assay: NOTCH3 binders on small-molecule microarray, primary screen, biochemical, 635/667 nm fluorescence (AID 1096); details: NOTCH3 binding, 635 nm fluorescence, higher = more signal
# Chain of Neurogenic locus notch homolog protein 3 (Homo sapiens) (Q9UM47 whole entry, looked up): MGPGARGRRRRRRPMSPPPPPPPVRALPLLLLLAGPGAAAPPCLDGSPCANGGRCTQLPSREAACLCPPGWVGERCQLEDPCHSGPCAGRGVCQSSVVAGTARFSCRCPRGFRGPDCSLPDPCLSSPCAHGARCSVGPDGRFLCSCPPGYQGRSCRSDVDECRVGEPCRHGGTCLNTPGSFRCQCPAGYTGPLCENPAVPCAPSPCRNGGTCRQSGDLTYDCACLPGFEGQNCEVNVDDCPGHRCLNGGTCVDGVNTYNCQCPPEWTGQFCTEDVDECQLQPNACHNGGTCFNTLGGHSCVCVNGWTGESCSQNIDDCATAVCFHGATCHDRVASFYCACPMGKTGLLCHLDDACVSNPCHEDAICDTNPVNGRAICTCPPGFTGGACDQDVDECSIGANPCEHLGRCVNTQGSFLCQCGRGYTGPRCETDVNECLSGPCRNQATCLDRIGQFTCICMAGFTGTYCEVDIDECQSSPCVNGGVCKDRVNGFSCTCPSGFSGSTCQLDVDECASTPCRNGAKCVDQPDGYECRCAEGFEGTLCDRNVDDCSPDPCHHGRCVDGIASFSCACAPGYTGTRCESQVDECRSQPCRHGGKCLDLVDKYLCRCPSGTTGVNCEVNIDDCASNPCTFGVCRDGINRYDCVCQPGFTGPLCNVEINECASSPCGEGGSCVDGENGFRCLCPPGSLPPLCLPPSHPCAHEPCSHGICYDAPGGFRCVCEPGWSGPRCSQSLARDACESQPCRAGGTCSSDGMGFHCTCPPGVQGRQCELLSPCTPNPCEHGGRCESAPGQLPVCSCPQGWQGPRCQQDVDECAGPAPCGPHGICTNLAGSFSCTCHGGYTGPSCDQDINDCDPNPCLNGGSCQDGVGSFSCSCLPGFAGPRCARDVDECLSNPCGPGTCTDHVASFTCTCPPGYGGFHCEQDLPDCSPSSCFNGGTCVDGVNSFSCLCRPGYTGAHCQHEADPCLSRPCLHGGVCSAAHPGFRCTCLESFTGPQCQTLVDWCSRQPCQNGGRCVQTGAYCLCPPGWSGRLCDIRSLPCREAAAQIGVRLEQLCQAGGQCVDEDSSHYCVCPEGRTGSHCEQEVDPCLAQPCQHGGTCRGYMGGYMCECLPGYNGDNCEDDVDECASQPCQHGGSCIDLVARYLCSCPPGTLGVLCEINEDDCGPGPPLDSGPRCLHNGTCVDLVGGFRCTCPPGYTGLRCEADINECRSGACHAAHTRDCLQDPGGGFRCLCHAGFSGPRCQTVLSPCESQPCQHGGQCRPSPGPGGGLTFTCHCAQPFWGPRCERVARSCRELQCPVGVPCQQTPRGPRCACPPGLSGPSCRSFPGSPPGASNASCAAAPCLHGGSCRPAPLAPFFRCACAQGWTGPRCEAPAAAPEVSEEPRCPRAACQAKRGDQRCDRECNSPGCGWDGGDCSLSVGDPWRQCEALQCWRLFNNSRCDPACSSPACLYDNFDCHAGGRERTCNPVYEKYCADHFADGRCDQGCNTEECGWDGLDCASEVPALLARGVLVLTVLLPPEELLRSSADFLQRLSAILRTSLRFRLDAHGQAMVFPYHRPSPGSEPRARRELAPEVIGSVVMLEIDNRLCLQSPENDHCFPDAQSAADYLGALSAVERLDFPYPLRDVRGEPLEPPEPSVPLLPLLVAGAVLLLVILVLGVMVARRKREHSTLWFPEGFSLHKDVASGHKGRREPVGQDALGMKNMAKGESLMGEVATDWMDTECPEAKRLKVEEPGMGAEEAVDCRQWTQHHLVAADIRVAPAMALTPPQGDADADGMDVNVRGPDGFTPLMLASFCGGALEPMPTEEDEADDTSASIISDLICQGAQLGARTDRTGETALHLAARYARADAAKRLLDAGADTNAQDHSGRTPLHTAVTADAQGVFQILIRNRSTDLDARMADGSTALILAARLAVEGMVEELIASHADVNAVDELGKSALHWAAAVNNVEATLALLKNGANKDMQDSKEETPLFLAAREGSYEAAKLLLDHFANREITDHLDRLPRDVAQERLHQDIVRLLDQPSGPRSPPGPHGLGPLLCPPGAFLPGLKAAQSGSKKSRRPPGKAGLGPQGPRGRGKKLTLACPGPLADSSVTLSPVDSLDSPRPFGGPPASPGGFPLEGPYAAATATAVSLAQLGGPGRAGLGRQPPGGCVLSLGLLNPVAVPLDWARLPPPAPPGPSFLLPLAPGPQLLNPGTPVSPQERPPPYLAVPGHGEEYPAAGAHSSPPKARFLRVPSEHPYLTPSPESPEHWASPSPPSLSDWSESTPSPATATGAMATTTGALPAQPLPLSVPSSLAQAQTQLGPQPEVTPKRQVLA
# [10] = small-molecule microarray binders of probe aEGFR, primary screen, biochemical, biotinylated probe, 635/667 nm fluorescence (AID 1097); details: higher = more signal;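 also: probe is a biotinylated anti-EGFR antibody binding compounds printed on slides; score combines fluorescence near 667 nm and signal to noise of each spot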
# [11] = tested on: Plasmodium falciparum Sir2 (PF13_0152, Sir2A); assay: pfSir2 binders on small-molecule microarrays, primary screen, biochemical, small-molecule microarray, 635 nm fluorescence (AID 1098); details: small-molecule microarray binding, fluorescence 635 nm; higher = more signal;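 also: score merges spot fluorescence intensity with its signal-to-noise ratio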
# [12] = small-molecule microarray binders of probe aDKK1, primary screen, biochemical, biotinylated probe, 635/667 nm fluorescence (AID 1099); details: higher = more signal;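 also: score merges 667nm spot fluorescence with signal to noise across triplicate slides; reference of the scale not given here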
# [13] = small-molecule microarray binders of probe aCHRDL2, primary screen, biochemical, biotinylated probe, 635/667 nm fluorescence (AID 1100); details: higher = more signal
# [14] = splicing luciferase reporter signal modulators, primary screen, spliceosome inhibition project, cell-based, HEK293, splice +/- reporter (AID 1101); details: luminescence, 24 h, higher = more signal, called active from +8 up or from −8 down;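 also: HEK293 cells carrying a splicing-competent luciferase reporter gene; test concentration not given here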
# [15] = biological target: Fibroblast growth factor 10 (Homo sapiens) (UniProt O15520); assay: FGF10 binders on small-molecule microarrays, primary screen, biochemical, small-molecule microarray, 635 nm fluorescence (AID 1102); details: FGF10 binding, fluorescence 635 nm, higher = more signal
# Chain of Fibroblast growth factor 10 (Homo sapiens) (O15520 whole entry, looked up): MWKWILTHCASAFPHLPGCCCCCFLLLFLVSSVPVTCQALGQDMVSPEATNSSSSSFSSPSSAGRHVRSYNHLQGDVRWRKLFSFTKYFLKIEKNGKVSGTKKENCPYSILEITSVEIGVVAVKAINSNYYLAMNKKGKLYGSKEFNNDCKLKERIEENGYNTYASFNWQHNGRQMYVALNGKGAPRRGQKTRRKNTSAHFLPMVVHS
# [16] = tested on: glycogen synthase kinase-3 (GSK3A per assay name; protocol says GSK3B); assay: GSK3 binders on small-molecule microarrays, primary screen, biochemical, small-molecule microarray, 635 nm fluorescence, GSK3A (AID 1103); details: small-molecule microarray binding, fluorescence 635 nm; higher = more signal; also: the record names both GSK3A and GSK3B
# [17] = biological target: Epidermal growth factor receptor (Homo sapiens) (UniProt P00533); assay: EGFR binders on small-molecule microarrays, primary screen, biochemical, small-molecule microarray, 635 nm fluorescence (AID 1104); details: EGFR binding, higher = more signal;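 also: score merges 667 nm emission intensity with spot signal to noise over triplicate slides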
# Chain of Epidermal growth factor receptor (Homo sapiens) (P00533 whole entry, looked up): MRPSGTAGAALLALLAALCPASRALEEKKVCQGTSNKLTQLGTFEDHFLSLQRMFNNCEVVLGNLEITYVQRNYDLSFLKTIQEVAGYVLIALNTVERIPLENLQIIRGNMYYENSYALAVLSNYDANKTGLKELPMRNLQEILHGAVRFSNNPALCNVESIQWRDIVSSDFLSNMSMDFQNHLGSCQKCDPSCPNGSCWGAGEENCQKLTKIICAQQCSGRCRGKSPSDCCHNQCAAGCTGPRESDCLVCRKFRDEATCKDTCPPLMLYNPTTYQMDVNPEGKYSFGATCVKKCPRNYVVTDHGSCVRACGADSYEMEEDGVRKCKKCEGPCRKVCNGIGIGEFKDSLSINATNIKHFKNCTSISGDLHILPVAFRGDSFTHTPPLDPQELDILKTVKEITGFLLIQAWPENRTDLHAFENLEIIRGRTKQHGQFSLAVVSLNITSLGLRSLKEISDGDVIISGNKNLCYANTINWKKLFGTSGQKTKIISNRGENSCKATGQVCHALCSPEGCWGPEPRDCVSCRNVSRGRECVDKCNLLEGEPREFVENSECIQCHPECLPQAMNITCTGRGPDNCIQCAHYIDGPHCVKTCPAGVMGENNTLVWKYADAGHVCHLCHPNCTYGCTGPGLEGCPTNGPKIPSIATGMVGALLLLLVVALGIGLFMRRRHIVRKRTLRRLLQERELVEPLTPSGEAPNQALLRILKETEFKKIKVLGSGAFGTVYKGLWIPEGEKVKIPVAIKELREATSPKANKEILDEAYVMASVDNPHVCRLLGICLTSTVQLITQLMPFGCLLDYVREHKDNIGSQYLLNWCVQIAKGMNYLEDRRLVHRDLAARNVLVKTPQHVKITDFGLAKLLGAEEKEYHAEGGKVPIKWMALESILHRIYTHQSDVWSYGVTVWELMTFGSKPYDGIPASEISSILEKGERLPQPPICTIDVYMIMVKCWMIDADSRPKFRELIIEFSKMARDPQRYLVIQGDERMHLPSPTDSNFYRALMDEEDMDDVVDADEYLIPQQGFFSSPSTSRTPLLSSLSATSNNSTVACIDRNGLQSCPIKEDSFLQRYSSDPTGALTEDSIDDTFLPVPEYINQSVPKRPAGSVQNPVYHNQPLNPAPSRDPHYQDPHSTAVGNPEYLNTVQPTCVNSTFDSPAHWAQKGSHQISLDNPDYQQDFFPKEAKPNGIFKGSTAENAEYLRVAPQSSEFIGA
# [18] = biological target: Follistatin-related protein 3 (Homo sapiens) (UniProt O95633); assay: FSTL3 binders on small-molecule microarrays, primary screen, biochemical, small-molecule microarray, 635 nm fluorescence (AID 1105); details: FSTL3 binding, higher = more signal;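 also: score merges emission near 667 nm and signal to noise per printed spot across three slides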
# Chain of Follistatin-related protein 3 (Homo sapiens) (O95633 whole entry, looked up): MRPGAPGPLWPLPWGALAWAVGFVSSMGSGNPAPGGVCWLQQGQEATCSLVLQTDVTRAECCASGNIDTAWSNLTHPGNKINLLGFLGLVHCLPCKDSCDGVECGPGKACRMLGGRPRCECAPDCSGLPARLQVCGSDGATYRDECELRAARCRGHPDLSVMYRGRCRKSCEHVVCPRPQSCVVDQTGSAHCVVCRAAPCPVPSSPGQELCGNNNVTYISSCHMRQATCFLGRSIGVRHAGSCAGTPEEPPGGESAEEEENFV
# [19] = biological target: Dickkopf-related protein 1 (Homo sapiens) (UniProt O94907); assay: DKK1 binders on small-molecule microarrays, primary screen, biochemical, small-molecule microarray, 635 nm fluorescence scan (AID 1106); details: DKK1 binding, higher = more signal;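 also: score merges emission near 667 nm with signal to noise over three replicate slides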
# Chain of Dickkopf-related protein 1 (Homo sapiens) (O94907 whole entry, looked up): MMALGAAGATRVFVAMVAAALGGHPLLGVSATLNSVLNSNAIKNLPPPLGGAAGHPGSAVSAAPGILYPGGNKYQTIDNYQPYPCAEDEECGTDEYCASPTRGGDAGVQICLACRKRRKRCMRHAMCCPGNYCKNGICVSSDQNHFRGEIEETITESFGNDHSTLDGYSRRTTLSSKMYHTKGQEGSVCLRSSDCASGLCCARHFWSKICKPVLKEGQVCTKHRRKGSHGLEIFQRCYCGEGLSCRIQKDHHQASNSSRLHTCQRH
# [20] = tested on: Inhibin beta A chain (activin A); assay: INHBA (activin A) binders on microarrays, primary screen, biochemical, small-molecule microarray, 635 nm fluorescence scan (AID 1107); details: small-molecule microarray binding, higher = more signal;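 also: mouse activin A protein probed at 4.33 µg/mL on printed slides; score merges bound-protein fluorescence near 667 nm with spot signal-to-noise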
Compound,composite z-score [1],z-score [2],z-score [3],z-score [4],composite z-score [5],z-score [6],composite z-score [7],composite z-score [8],composite z-score [9],composite z-score [10],composite z-score [11],composite z-score [12],composite z-score [13],z-score [14],composite z-score [15],composite z-score [16],composite z-score [17],composite z-score [18],composite z-score [19],composite z-score [20]
CC(C)C(=C=CC[C@@H](O)c1cccc(OCCO)c1)CCO,-0.102,0.493 (inactive),-0.0344 (inactive),-0.0595 (inactive),1.07,0.739 (inactive),-0.0003,0.305,0.454,0.0241,0.725,0.0614,0.111,-0.87 (inactive),1.51,-0.615,-0.554,0.457,0.137,0.677
CCOC(=O)C[C@H]1[C@H](OC(=O)Cc2ccc3c(c2)OCO3)[C@@H](NC(=O)c2ccccc2)c2cc(OCCCO)ccc2N1C(=O)Cc1ccc(OC)cc1,0.498,-2.62 (inactive),-0.91 (inactive),-0.602 (inactive),0.837,-0.429 (inactive),-0.0915,0.0752,0.206,-0.0978,-0.1,-0.386,-0.167,-2.62 (inactive),0.236,0.227,0.237,0.339,0.0486,-0.296
CC(C)(C)N1CC=CC23O[C@@H]4/C=C\CCCOC(=O)C4[C@H]2C(=O)N(CCCCCCO)[C@@H]3C1=O (stereo not given in full),-0.0574,-3.01 (inactive),-0.927 (inactive),-0.624 (inactive),1.24,1.42 (inactive),-0.302,-1.19,-0.052,0.252,0.873,-0.204,0.63,-0.725 (inactive),-0.374,-0.749,-0.741,0.0927,-0.857,0.705
C=CCC(OC(C)=O)[C@@H]1[C@@H](N(Cc2ccc(-c3cccc(C(F)(F)F)c3)o2)C(=O)Cc2ccc(F)cc2)c2cc(OCCCO)ccc2N1C(=O)c1ccc2ccccc2n1 (stereo not given in full),-1.08,-0.203 (inactive),0.15 (inactive),-0.522 (inactive),-0.452,-1.08 (inactive),-0.0415,-0.436,-0.768,-0.157,-0.106,0.0195,0.416,-0.362 (inactive),-0.218,-1.85,-0.35,-0.281,-0.0545,1.58
CC(C)C[C@H]1NC(=O)[C@H](Cc2ccccc2)NC(=O)[C@@]23C(=O)N[C@@H](Cc4ccccc4)C2[C@H](C)[C@@]2(C)O[C@H]2C3/C=C/C/C=C\CNC1=O (stereo not given in full),1.21,-1.12 (inactive),-0.667 (inactive),-0.302 (inactive),1.46,-1.03 (inactive),-0.123,0.426,0.852,-0.0968,1.19,0.0099,-0.4,-0.514 (inactive),0.916,0.979,0.121,0.676,0.726,1.12
CN1C(=O)[C@]2(CCC(=O)OC(C)(C)C)N=C(c3ccc(OCCCO)cc3)O[C@@H]2c2ccccc21,1.55,0.494 (inactive),-0.243 (inactive),0.872 (inactive),3.06,0.95 (inactive),0.0079,1.9,1.13,-0.04,1.14,-0.0732,0.651,-0.432 (inactive),1.38,1.29,-0.0099,0.659,0.297,0.643
COCCOC(=O)N1C(=O)[C@@]2(c3ccccc31)[C@H](C(=O)N1CCCCCCC1)[C@H]1C(=O)O[C@H](c3ccccc3)[C@H](c3ccccc3)N1[C@@H]2c1ccc(O)cc1,1.53,-1.37 (inactive),-0.268 (inactive),1.63 (inactive),4.37,1.39 (inactive),1.75,1.11,1.09,1.15,1.86,2.77,1.76,-0.216 (inactive),1.38,1.35,1.32,1.68,1.93,1.92
COCCOC(=O)N1C(=O)[C@@]2(c3ccccc31)[C@H](C(N)=O)[C@H]1C(=O)O[C@H](c3ccccc3)[C@H](c3ccccc3)N1[C@@H]2c1ccc(OCCO)cc1,1.54,2.25 (inactive),0.601 (inactive),4.25 (inactive),2.58,0.935 (inactive),-0.0862,1.61,1.14,-0.132,0.537,-0.122,0.093,0.172 (inactive),1.08,1.3,0.0401,1.1,0.253,0.319
Cc1ccc(S[C@]2(C(=O)NC3CC3)CC(=O)N(Cc3cc(C(F)(F)F)cc(C(F)(F)F)c3)[C@@H]2c2ccc(CO)cc2I)cc1,1.28,-5.04 (inactive),-3.38 (inactive),-0.429 (inactive),2.2,0.545 (inactive),-0.242,0.502,0.409,0.395,1.8,0.679,-0.525,0.0986 (inactive),0.126,0.322,-0.141,0.484,-0.0211,1.15
COCCn1c(C(=O)N2CCCC2)cc2c1C[C@H]1CN(C(=O)c3ccccc3)[C@@](Cc3ccccc3)(C(=O)OC)[C@@H]21,1.28,0.448 (inactive),0.105 (inactive),0.573 (inactive),3.11,0.0508 (inactive),0.907,0.386,0.805,0.827,1.06,0.592,0.268,-1.09 (inactive),1.15,1.26,-0.273,0.166,0.257,0.693
COC(=O)C1(CC(C)C)C=C2C(=C(C(C)C)C(=O)C2C)CN1 (stereo not given),-0.866,-0.166 (inactive),-0.0608 (inactive),1.08 (inactive),0.412,-0.844 (inactive),-0.0289,-1.29,-0.877,-0.103,-0.573,0.834,0.937,1.97 (inactive),-0.296,-2,-0.961,-0.771,-0.871,1.34
